Viability index data for 39 compounds are collected here from the supplement of paper PMC4723716.

The test system of one experiment is Plasmodium falciparum NF54 gametocytes. The experiment in a line: viability index relative to DMSO control (fraction); higher = less gametocyte killing. The settings on record: gametocyte stage: Stage IV viability index; 12.5 µM; incubation time: 72 h. The gist of the method: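 In 384-well plates, compound at 12.5 µM was incubated for 72 hr at 37°C under low oxygen with P. falciparum NF54 gametocytes of each stage (I–V) at 0.50% gametocytemia and 1.25% hematocrit in 40 µl of serum-containing medium. Staining used 5 µl of 5 µM MitoTracker Red CMXRos for 20 min, then 5 µl was moved into 40 µl of 500 nM dye in serum-free medium and imaged after 30 min. Dividing the gametocyte particle count by the plate mean of solvent-only wells gave the viability index.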
The compound `COc1ccc(C=C2SC(Nc3ccc(F)cc3)=NC2=O)c(OC)c1` displayed a viability index of 0.646.

For `COc1ccc(C(O)(CCC(C)C)C(CN2CCOCC2)c2ccc(Cl)cc2)cc1` (stereo unspecified), the viability index came out at 1.

With `COc1ccc(-c2cc3c(nn2)-c2ccccc2C3=O)cc1`, the viability index stood at 0.693.

The compound `CCOc1cc(Cl)c(C(C)NC(=O)c2ccccc2)cc1OCC` (stereo unspecified) gave a viability index of 1.03.

`O=C1C2=C(Nc3ccccc3SC2c2ccccc2)c2ccccc21` (stereo unspecified) yielded a viability index of 0.623.

`COc1ccccc1CNC(=O)C1c2ccccc2C(=O)N(CC(C)C)C1c1cccs1` (stereo unspecified) came in with a viability index of 0.976.

Compound `O=C(CCc1ccccc1)c1ccccc1OCC(O)CN1CCCCC1` (stereo unspecified) displayed a viability index of 0.465.

`CCCCCCn1c(=N)n(CC(O)COc2cccc(C)c2)c2ccccc21` (stereo unspecified): the viability index came to 0.149.

For `COc1ccc(-c2nc(NC(=O)CS(=O)(=O)c3ccc(F)cc3)sc2C)cc1`, the viability index came to 0.888.

On to `Oc1c2c(nc3cc(-c4ccccc4)nn13)CCCC2`, for which the viability index was 0.878.

For `COc1ccc(Nc2cc(C)nc(NCc3ccccc3)n2)cc1`, the viability index was 0.589.

Take `Cc1ccc(Nc2nc(NCCO)c3ccccc3n2)cc1C`: the viability index was 0.796.

Regarding `O=C(NC1CCCC1)c1ccc(N2CCC(NCc3cccc(C(F)(F)F)c3)CC2)cc1`, the viability index was 0.76.

As to `Cc1sc2ncnc(Sc3nc4ccccc4[nH]3)c2c1C`, the viability index is 0.0821.

On to `Cc1ccc(Nc2nc(N)c3ccccc3n2)cc1Cl`, for which the viability index amounted to 0.753.

Turning to `Clc1ccc2c(N3CCCC3)ccnc2c1`, the viability index worked out at 0.93.

On to `CCc1ccc(CNCC(O)c2ccccc2)cc1` (stereo unspecified), for which the viability index came to 0.703.

The compound `O=C(Nc1ccc(Cl)cc1C(=O)Nc1ccncc1)c1ccc(Cl)cc1Cl` had a viability index of 0.927.

In the case of `COc1ccc(C(=O)NC(c2ccc(Cl)cc2Cl)c2cc(Cl)c3cccnc3c2O)cc1` (stereo unspecified), the viability index worked out at 0.136.

With `CCCCNCC(O)(c1ccc(Cl)cc1)c1ccc(Cl)cc1`, the viability index amounted to 0.422.

Take `COc1ccc(C2NCCc3c2[nH]c2ccccc32)cc1CN1CCN(c2ccc(F)cc2)CC1` (stereo unspecified): the viability index was 0.0222.

Staying with this experiment, now noted: gametocyte stage: Stage V viability index; 12.5 µM; incubation time: 72 h.
Turning to `COc1ccc(CCn2c(=N)c(C(=O)NCc3cccnc3)cc3c(=O)n4cccc(C)c4nc32)cc1`, the viability index was 1.09.

For the compound `CCOc1cc2c(cc1OCC)C(c1cc(Cl)ccc1O)NCC2` (stereo unspecified), the viability index is 0.675.

As for `CCC(=O)Nc1nnc(Cc2ccc(OC)c(OC)c2)s1`, the viability index was 1.38.

Turning to `CC1=C(CC(=O)c2cccc([N+](=O)[O-])c2)C(=O)c2ccccc2C1=O`, the viability index amounted to 0.234.

As to `Cc1cc(N(C)C)nc(Nc2ccc(NC(=O)Nc3ccccc3)cc2)n1`, the viability index stood at 0.

Turning to `O=C(Nc1nc(-c2ccccn2)cs1)c1ccccc1Br`, the viability index was 0.0989.

`FC(F)(F)c1ccc(Nc2nnnc3ccccc23)cc1` had a viability index of 0.868.

For the compound `COc1ccc(-c2cc3c(SCC(=O)Nc4cc(C(F)(F)F)ccc4Cl)nccn3n2)cc1`, the viability index amounted to 1.05.

As for `COc1ccc(C(=O)NC(c2ccccc2Cl)c2cc(Cl)c3cccnc3c2O)cc1` (stereo unspecified), the viability index amounted to 0.221.

Turning to `COc1ccc2c(c1OC)C(=O)N1c3ccccc3N=C(c3ccc(C)cc3)CC21` (stereo unspecified), the viability index was 0.987.

With `Cc1ccc(C)c(-c2csc(Nc3ccc(C)c(C)c3)n2)c1`, the viability index stood at 0.558.

Compound `COc1ccc(C2N(C)c3ccccc3N2C)cc1` came in with a viability index of 1.07.

Compound `CCOC(=O)C1=C(c2ccccc2)N=c2sc(=Cc3cc(C)n(-c4ccc(F)cc4)c3C)c(=O)n2C1c1cccc(OC)c1OC` (stereo unspecified) yielded a viability index of 0.703.

As for `COc1ccc(C(=O)C2CC2c2ccc(Cl)cc2)cc1` (stereo unspecified), the viability index amounted to 0.558.

`Cc1ccc(CSCc2ccc(C(=O)NC3CC3)o2)cc1` yielded a viability index of 0.978.

`CCOc1ccc2c(c1)CN(Cc1ccc(Cl)cc1)CO2` returned a viability index of 0.468.

As for `CCOc1ccccc1NC(=O)CN1CCN(C(=O)c2ccco2)CC1`, the viability index worked out at 1.1.

Compound `COc1cc2cc(C(=O)Nc3ccccc3)c(N)nc2cc1OC` came in with a viability index of 0.758.

`COc1ccc(C=C2SC(Nc3ccc(F)cc3)=NC2=O)c(OC)c1` displayed a viability index of 0.558.

In the case of `COc1ccc(C(O)(CCC(C)C)C(CN2CCOCC2)c2ccc(Cl)cc2)cc1` (stereo unspecified), the viability index amounted to 0.922.

As for `COc1ccc(-c2cc3c(nn2)-c2ccccc2C3=O)cc1`, the viability index came to 1.

`CCOc1cc(Cl)c(C(C)NC(=O)c2ccccc2)cc1OCC` (stereo unspecified) displayed a viability index of 0.901.

Compound `O=C1C2=C(Nc3ccccc3SC2c2ccccc2)c2ccccc21` (stereo unspecified) had a viability index of 0.662.

In turn, `COc1ccccc1CNC(=O)C1c2ccccc2C(=O)N(CC(C)C)C1c1cccs1` (stereo unspecified) registered a viability index of 1.

The compound `O=C(CCc1ccccc1)c1ccccc1OCC(O)CN1CCCCC1` (stereo unspecified) gave a viability index of 0.39.

For the compound `CCCCCCn1c(=N)n(CC(O)COc2cccc(C)c2)c2ccccc21` (stereo unspecified), the viability index was found to be 0.0779.

Compound `COc1ccc(-c2nc(NC(=O)CS(=O)(=O)c3ccc(F)cc3)sc2C)cc1` registered a viability index of 0.978.

In the case of `Oc1c2c(nc3cc(-c4ccccc4)nn13)CCCC2`, the viability index was 0.879.

As to `COc1ccc(Nc2cc(C)nc(NCc3ccccc3)n2)cc1`, the viability index was found to be 0.481.

On to `Cc1ccc(Nc2nc(NCCO)c3ccccc3n2)cc1C`, for which the viability index turned out to be 0.659.
